The values below come from PubChem BioAssay (NCATS).

A short description of experiment [1]: qHTS assay for measurement of the activity of small molecule inhibitors on Zika virus induced Caspase-3 activity in human iPSC derived neural progenitor cells (hNPCs) (AID 1224857). Note: % of control where 0% means no effect; nearly all actives have a fitted effect of over 65% in size. The method, boiled down:
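After overnight (16–20 h) culture at 350 cells/well, hNPCs get compound, then ZIKV 2 FFU/cell one hour later. Six hours on, Caspase-Glo 3/7 is added and luminescence measured.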
(In general: In qHTS, concentration-response curves come from the screen itself.)

A short description of experiment [2]: qHTS assay for measurement of the activity of small molecule inhibitors on Zika virus induced Caspase-3 activity in human astrocytoma cells (AID 1224859).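 Note: plate controls were ZIKV-infected untreated cells for no effect and uninfected cells for full effect.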 In short, it runs like this:
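Inhibition of Zika-induced caspase-3/7 activity: SNB-19 cells, 1 h compound pretreatment, ZIKV 2 FFU/cell for 6 h at 37 C, Caspase-Glo luminescence read-out.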

Experiment [3] can be described thus: qHTS assay to identify small molecule inhibitors of chordoma cells - UCH-1 (AID 1259355). Note: % is set by controls: 0 for no effect and ±100 for the full control effect; nearly all actives have a fitted effect of over 55% in size. The method, boiled down: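 Luminescent ATP read-out (CellTiter-Glo, 30min at room temperature) measured viability of UCH-1 cells exposed for 48hr to test drugs at 15 concentrations, co-dosed with a five-agent combination of auranofin, camptothecin, doxorubicin, rubitecan and topotecan.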

A short description of experiment [4]: qHTS assay to identify small molecule inhibitors of chordoma cells - UCH-2 (AID 1259356). Note: % is set by controls: 0 for no effect and ±100 for the full control effect.
Experiment [5] can be described thus: High-throughput drug toxicity screening in the BPDCN cell line Cal-1 (AID 1224825; call rule not given here). The conditions noted are these: Cal-1 BPDCN cell viability, qHTS; at 45.8 µM (top of the series) unless noted. The method, boiled down:
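Exponentially growing Cal-1 cells, 500 per well in phenol red-free RPMI with 10% FBS, were exposed to compounds for 48 h at 37 °C, 5% CO2. Viability was read by CellTiter-Glo luminescence and normalised to DMSO (100%) and 9.2 uM bortezomib (0%).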

A short description of experiment [6]: P-glycoprotein substrates identified in KB-8-5-11 adenocarcinoma cell line, qHTS therapeutic library screen (AID 1346987). Note: nearly all actives have a fitted effect of over 65% in size. Note: potency is the fitted concentration of half-maximal effect. The method, boiled down:
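Steps: plate 500 KB-8-5-11 cells/well in DMEM + 10% FCS (colchicine removed); pin compounds in dose-response; incubate 72 h, 37 degree C, 5% CO2; add CellTiter-Glo, 5 min; read luminescence.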

The nature of experiment [7]: P-glycoprotein substrates identified in KB-3-1 adenocarcinoma cell line, qHTS therapeutic library screen (AID 1346986). Note: nearly all actives have a fitted effect of over 60% in size. The settings on record: KB-3-1 parental cells viability, CellTiter-Glo, 72 h; at 44.5 µM (top of the series) unless noted. The method, boiled down:
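Resistance attributable to P-gp was assessed by comparing AC50 in KB-8-5-11 with parental KB-3-1 and by tariquidar reversal. Cells were exposed 72 h and viability read by CellTiter-Glo.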

A short description of experiment [8]: NS1 protein of Zika virus - qHTS assay to identify small molecule inhibitors in human HEK 293 cells (AID 1347053).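 Note: plate controls were infected untreated cells for no effect and uninfected cells for full effect; nearly all actives have a fitted effect of over 55% in size.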 The method, boiled down:
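Following 20 h seeding, HEK 293 cells took compound, then 1 h later ZIKV MR766 (MOI = 0.5). Incubation ran 24 h at 37 C before TR-FRET detection of NS1; a drop in signal indicates inhibition.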

Experiment [9] in a line: qHTS Screen of the MIPE 4.0 Collection Against Ewings Sarcoma (EW8) (AID 1259255).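 Note: 100% = DMSO-treated cells and 0% = medium-only wells without cells; nearly all actives have a fitted effect of over 35% in size.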 The method, boiled down:
(§1)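 Measured: ATP luminescence (CellTiter-Glo) 10 min after reagent addition, following 48 h drug treatment. Relative luciferase units converted to percent activity, with no-cell wells as full and DMSO wells as zero inhibition.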

A short description of experiment [10]: Natriuretic polypeptide receptor (hNpr1) antagonism - Pilot counterscreen GloSensor control cell line (AID 1347045; calls by dose curve; note: % is set by controls: 0 for no effect and ±100 for the full control effect). The method, boiled down:
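Luminescence was read before and 20 min after adding 50 uM SNP, which stimulates soluble guanylyl cyclase. The HEK293 cells expressing the GloSensor cGMP sensor had been preloaded with 2% reagent for 2 h and treated with compound.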
(Counterscreens check selectivity or assay interference.)

The target of experiment [11] is Atrial natriuretic peptide receptor 1 (Homo sapiens) (UniProt P16066). Put plainly: Natriuretic polypeptide receptor (hNpr1) antagonism - Pilot screen (AID 1347049; calls by dose curve;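 note: agonist-evoked cGMP luminescence read 20 min after hNppA addition; % is set by controls: 0 for no effect and ±100 for the full control effect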). In short, it runs like this:
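HEK293 cells co-expressing hNpr1 and the GloSensor pGS-40F cGMP luciferase sensor were preloaded with 2% GloSensor reagent for 2 h. Compounds were added for 30 min at room temperature, then cells were stimulated with 0.1 nM hNppA for 20 min before luminescence readout.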

Experiment [12] concerns the target Atrial natriuretic peptide receptor 2 (Homo sapiens) (UniProt P20594). Put plainly: Natriuretic polypeptide receptor (hNpr2) antagonism - Pilot subtype selectivity assay (AID 1347050; calls by dose curve; note: % is set by controls: 0 for no effect and ±100 for the full control effect). The method, boiled down:
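cGMP-sensor HEK293/hNpr2 cells; 2% GloSensor reagent 2 h RT; compounds 30 min; baseline luminescence read; 1 nM hNppC agonist 20 min RT; final luminescence read by CCD camera. Antagonism = reduced post-agonist signal.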

In experiment [13] the target is T1, Tyrosine-protein phosphatase non-receptor type substrate 1 (Homo sapiens) + Leukocyte surface antigen CD47 (Homo sapiens) (UniProt P78324+Q08722). The experiment in a line: CD47-SIRPalpha protein protein interaction - LANCE assay qHTS validation (AID 1347057; active = well fitted curve in the direction sought with a large enough effect in the signal ratio, with a control signal flat, not every such curve was filed as active; the % refers to the signal ratio; note: 0% is about no effect). The method, boiled down:
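First, His-tagged CD47 and Eu-labelled anti-His antibody met the compound for 30 min; next, site-specifically biotinylated SIRPalpha was added for 30 min; finally streptavidin-APC was added before reading the TR-FRET ratio.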
In general terms: In TR-FRET formats the signal depends on donor and acceptor labels being close together.

Experiment [14] addresses T1, Tyrosine-protein phosphatase non-receptor type substrate 1 (Homo sapiens) + Leukocyte surface antigen CD47 (Homo sapiens). The experiment in a line: CD47-SIRPalpha protein protein interaction - HTRF assay qHTS validation (AID 1347058; active = well fitted curve in the direction sought with a large enough effect in the signal ratio, not every such curve was filed as active; the % refers to the signal ratio;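 note: recombinant soluble extracellular CD47 with His tag and biotinylated SIRPalpha domains; 0% is about no effect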). The method, boiled down:
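TR-FRET read (Ch1/Ch2 ratio) of soluble extracellular CD47 and Avi-biotinylated SIRPalpha domains in PBS pH 7.4 with 0.05% IGEPAL; 7-point compound titration. Sequential 30 min room-temperature steps; non-biotinylated SIRPalpha as control inhibitor.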

A short description of experiment [15]: qHTS Screen of the MIPE 4.0 Collection Against Ewings Sarcoma (RDES) (AID 1259252).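 Note: 100% = DMSO-treated cells and 0% = medium-only wells without cells; nearly all actives have a fitted effect of over 35% in size.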 The method, boiled down:
as §1

Experiment [16] in a line: qHTS Screen of the MIPE 4.0 Collection Against Ewings Sarcoma (TC71) (AID 1259253).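 Note: 100% = DMSO-treated cells and 0% = medium-only wells without cells; nearly all actives have a fitted effect of over 40% in size.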 In short, it runs like this:
as §1

Experiment [17] can be described thus: qHTS Screen of the MIPE 4.0 Collection Against Ewings Sarcoma (TC32) (AID 1259256).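 Note: 100% = DMSO-treated cells and 0% = medium-only wells without cells; nearly all actives have a fitted effect of over 45% in size.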 The method, boiled down:
as §1

Records with an inconclusive call do not appear. Active and inactive are the calls of the source. Unless noted, calls come from the whole dose curve; as a rule, active = well fitted curve in the direction sought with a large enough effect; inconclusive = small, poorly fitted or top-dose-only effect, or another doubt; inactive = no such curve, though single readings can be large; an effect the other way counts as inactive or inconclusive.

T1 sequence (P78324 whole entry, looked up): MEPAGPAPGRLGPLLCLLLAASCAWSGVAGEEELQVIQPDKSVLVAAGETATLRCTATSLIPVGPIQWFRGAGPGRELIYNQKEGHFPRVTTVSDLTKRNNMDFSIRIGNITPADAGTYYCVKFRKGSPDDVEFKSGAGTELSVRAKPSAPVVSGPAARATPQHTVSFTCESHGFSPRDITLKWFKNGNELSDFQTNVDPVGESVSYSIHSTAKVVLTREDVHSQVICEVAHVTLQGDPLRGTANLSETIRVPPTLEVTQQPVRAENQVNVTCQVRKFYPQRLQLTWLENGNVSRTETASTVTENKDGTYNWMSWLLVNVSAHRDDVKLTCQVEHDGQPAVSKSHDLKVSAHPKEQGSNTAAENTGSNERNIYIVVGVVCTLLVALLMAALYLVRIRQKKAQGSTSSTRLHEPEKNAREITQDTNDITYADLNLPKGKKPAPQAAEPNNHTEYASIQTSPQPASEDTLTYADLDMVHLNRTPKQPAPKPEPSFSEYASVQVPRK
T1 sequence (Q08722 whole entry, looked up): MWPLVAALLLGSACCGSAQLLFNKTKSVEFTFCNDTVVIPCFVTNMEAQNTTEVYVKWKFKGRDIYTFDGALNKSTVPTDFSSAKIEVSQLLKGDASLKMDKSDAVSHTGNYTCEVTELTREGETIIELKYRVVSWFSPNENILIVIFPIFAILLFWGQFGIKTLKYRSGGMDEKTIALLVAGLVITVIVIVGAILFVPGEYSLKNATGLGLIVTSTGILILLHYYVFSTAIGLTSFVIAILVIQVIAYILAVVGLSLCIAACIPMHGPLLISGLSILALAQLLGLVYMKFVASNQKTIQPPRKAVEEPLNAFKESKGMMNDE
Chain of Atrial natriuretic peptide receptor 2 (Homo sapiens) (P20594 whole entry, looked up): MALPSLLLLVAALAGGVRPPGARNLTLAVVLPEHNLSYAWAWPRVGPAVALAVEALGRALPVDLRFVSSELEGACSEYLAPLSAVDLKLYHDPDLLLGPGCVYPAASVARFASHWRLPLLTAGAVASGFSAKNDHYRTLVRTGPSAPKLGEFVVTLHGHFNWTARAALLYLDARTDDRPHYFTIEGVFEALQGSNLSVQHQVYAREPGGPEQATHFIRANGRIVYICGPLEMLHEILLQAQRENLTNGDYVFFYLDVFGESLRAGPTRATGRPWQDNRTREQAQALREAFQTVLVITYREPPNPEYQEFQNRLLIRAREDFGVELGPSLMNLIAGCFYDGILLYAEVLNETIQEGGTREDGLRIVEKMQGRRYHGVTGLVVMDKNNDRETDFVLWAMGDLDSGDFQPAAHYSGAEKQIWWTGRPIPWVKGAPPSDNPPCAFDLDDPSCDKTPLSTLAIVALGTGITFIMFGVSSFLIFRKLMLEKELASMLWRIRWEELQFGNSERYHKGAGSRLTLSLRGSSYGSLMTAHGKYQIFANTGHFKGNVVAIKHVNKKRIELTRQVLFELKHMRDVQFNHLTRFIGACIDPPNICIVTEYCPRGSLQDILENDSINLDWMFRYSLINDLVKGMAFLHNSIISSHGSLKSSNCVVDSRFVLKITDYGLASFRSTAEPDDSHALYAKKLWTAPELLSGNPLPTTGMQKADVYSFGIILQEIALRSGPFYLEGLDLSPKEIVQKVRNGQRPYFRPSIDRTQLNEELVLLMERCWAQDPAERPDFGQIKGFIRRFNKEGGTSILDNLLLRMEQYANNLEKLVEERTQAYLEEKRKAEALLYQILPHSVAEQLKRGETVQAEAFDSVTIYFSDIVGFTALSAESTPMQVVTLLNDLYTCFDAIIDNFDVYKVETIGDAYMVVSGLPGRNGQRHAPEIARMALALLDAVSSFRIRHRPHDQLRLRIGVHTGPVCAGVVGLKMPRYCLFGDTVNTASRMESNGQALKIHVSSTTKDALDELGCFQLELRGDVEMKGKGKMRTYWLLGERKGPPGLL
Chain of Atrial natriuretic peptide receptor 1 (Homo sapiens) (P16066 whole entry, looked up): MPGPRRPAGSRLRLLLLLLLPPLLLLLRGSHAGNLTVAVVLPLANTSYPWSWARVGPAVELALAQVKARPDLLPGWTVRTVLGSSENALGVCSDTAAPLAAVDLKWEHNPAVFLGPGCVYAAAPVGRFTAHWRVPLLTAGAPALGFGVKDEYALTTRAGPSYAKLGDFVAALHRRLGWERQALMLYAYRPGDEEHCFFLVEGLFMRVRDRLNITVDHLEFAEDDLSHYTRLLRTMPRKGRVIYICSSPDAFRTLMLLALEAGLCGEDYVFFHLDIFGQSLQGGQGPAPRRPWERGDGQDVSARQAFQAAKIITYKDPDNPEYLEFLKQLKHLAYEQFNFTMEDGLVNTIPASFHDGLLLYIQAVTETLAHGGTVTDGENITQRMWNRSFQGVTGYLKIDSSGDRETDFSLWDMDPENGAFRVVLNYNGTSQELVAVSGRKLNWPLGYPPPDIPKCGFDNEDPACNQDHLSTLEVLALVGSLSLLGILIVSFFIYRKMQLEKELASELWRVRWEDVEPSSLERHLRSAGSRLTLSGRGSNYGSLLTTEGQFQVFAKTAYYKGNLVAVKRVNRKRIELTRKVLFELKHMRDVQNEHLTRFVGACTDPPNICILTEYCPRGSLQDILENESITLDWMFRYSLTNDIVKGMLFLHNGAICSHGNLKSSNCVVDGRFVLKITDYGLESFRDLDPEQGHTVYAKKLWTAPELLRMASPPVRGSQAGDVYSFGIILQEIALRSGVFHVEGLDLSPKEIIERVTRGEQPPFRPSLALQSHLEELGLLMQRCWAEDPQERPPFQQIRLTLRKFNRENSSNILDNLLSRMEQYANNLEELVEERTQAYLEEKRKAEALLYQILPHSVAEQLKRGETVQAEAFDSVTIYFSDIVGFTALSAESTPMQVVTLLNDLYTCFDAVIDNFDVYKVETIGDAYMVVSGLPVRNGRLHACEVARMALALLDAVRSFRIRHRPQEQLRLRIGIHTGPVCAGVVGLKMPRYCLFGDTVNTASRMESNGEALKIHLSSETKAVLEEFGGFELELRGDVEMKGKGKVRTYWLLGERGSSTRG

On to `C[C@]12CC[C@@H]3c4ccc(OC(=O)N(CCCl)CCCl)cc4CC[C@H]3[C@@H]1CC[C@@H]2O`, for which the compound was called inactive in [1], in experiment [2], in [3] and in [4].

Turning to `CC(Cc1ccccc1)N(C)Cc1ccco1` (stereo not drawn), the call in experiment [1] and in experiment [2] was inactive.

Take `C[C@]12CCC(=O)C=C1CC[C@@H]1[C@H]3CC[C@](C)(O)[C@@]3(C)CC[C@@H]12`: the viability (% of control) in experiment [5] was 93.9% [at 92.2 µM]. Further, the compound was classed as inactive in [1] and in [2]. Besides, the Potency in experiment [6] is 31.6 µM (active).

As to `C=CCN1C[C@H](C)N([C@H](c2ccc(C(=O)N(CC)CC)cc2)c2cccc(OC)c2)C[C@H]1C`, the call in [1], in [2], in experiment [3], in experiment [4] and in experiment [8] was inactive. The outcome in experiment [7] is “inactive [at 9.29 µM]”. Further, the activity change, negative = cytotoxicity in experiment [6] was -6.15% [at 9.29 µM] (inactive).

As to `Nc1ccccc1C(=O)O`, the outcome in experiment [1], in experiment [2], in experiment [3] and in [4] was inactive.

In the case of `C[N+]1(C)[C@@H]2CC(OC(=O)[C@H](CO)c3ccccc3)C[C@H]1[C@@H]1O[C@@H]12` (stereo partly drawn), the compound was classed as inactive in experiment [1].

Take `O=C(O)c1ccc(=O)[nH]c1`: the call in experiment [1] and in [2] was inactive.

`CN(C)CCc1c[nH]c2cccc(OP(=O)(O)O)c12`: the result in experiment [1] and in experiment [2] was inactive.

`Clc1cccc(SC2CCNCC2)n1`: the call in experiment [1], in experiment [2], in experiment [3] and in experiment [4] was inactive.

On to `CN1C(=O)CCS(=O)(=O)C1c1ccc(Cl)cc1` (stereo not drawn), for which, in [5], the viability (% of control) was 112%. Moreover, the compound was classed as inactive in [1], in experiment [2], in experiment [9], in [3], in experiment [4] and in experiment [10]. Moreover, the result in experiment [11], in [12], in experiment [13] and in [14] was inactive. Further, the Potency entry in experiment [6] is “inactive”.

Turning to `CC(C)NC(C)C`, the compound was called inactive in experiment [1], in experiment [2], in [3] and in [4].

For the compound `CC(NC(C)(C)C)C(=O)c1cccc(Cl)c1` (stereo not drawn), the viability (% of control) in [5] is 97.9%. The compound was classed as inactive in experiment [1], in experiment [2], in [9], in experiment [3], in [4] and in experiment [10]. The call in experiment [11], in [12], in [8], in experiment [13] and in experiment [14] was inactive. Besides, the Potency result in experiment [15], in [16] and in experiment [17] was “inactive” in each case.

Consider `COc1cc(OC)c(OC)cc1C=O`, for which the viability (% of control) in [5] worked out at 98.8%. For the same compound, the compound was called inactive in experiment [1], in [2] and in experiment [8]. Besides, the Potency result in [6] is “inactive”.

Turning to `COC(=O)C(Cl)C(=O)OC`, the compound was classed as inactive in [1] and in experiment [2].

Regarding `O=c1[nH]c2ccccc2n1C1CCNCC1`, the outcome in [1] and in experiment [2] was inactive.

`C[C@@H](N)[C@@H](O)c1ccccc1`: the result in experiment [1], in [2], in experiment [3] and in experiment [4] was inactive.

`CN1C(=O)COc2c(C(=O)NC3CN4CCC3CC4)cc(Cl)cc21` (stereo not drawn): the viability (% of control) in experiment [5] was determined as 120%. Also, the compound was classed as inactive in [1], in experiment [2], in experiment [9], in [3] and in experiment [4]. In addition, the Potency result in [15], in experiment [16] and in experiment [17] was “inactive” throughout.
